Test results published in PubChem BioAssay (EPA / NIEHS).
Results filed as inconclusive are left out. Activity calls are given as the source filed them. The calls were made as follows: active = hit-call score of the fitted dose curve at least 0.9, where 1 is the maximum; inconclusive = response in the unintended direction; inactive = score below 0.9.

Target: Androgen Receptor/SRC-1 Co-activator, AR (gene 367) (UniProt P10275)
Experiment: OT_AR_ARSRC1_0480: Odyssey Thera (OT) 8-hour HEK293T Protein-Complementation Assay for Androgen Receptor/SRC-1 Co-activator (AID 2283354);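 also: hits raise the complementation signal above DMSO so AC50 marks enhancers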
Procedure: OT_AR_ARSRC1_0480 is a cell-based, single-readout assay that uses HEK293T, a human kidney cell line, with measurements taken at 8 hours after chemical dosing in a 384-well plate.OT_AR_ARSRC1_0480 is one of one assay component(s) measured or calculated from the OT_AR_ARSRC1_0480 assay. It is designed to make measurements of protein fragment complementation, a form of binding reporter, as detected with fluorescence intensity signals by Protein-fragment Complementation technology.Data from the assay component OT_AR_ARSRC1_0480 was analyzed into 1 assay endpoint. This assay endpoint, OT_AR_ARSRC1_0480, was analyzed in the positive analysis fitting direction relative to DMSO as the negative control and baseline of activity. Using a type of binding reporter, measures of receptor for gain-of-signal activity can be used to understand the binding at the pathway-level as they relate to the gene AR. Furthermore, this assay endpoint can be referred to as a primary readout, because the performed assay has only produced 1 assay endpoint. To generalize the intended target to other relatable targets, this assay endpoint is annotated to the nuclear receptor intended target family, where the subfamily is steroidal.
Protein-fragment complementation assay, or PCA, is a method for the identification and quantification of protein-protein interactions. In the PCA, the proteins of interest ("bait" and "prey") are each covalently linked to fragments of a third protein (e.g. DHFR, which acts as a "reporter"). Interaction between the bait and the prey proteins brings the fragments of the reporter protein in close proximity to allow them to form a functional reporter protein whose activity can be measured. The OT AR / SRC-1 assay assessed androgen receptor chemical interactions using a rapidly maturing, intensely fluorescent mutant of YFP known as Venus, rationally dissected into two separate fragments. […] Fusion constructs were transfected into HEK293T cells with a (Gly4Ser)2 linker between the AR/SRC-1 and YFP fragment genes to facilitate complementation when interacting proteins bring fragments into close proximity. The construct is stably expressed in HEK293T cells. […] Images were acquired on an Evotec Opera at 2 wavelengths (488 and 635nm), and the ratio of fluorescence in the nucleus relative to fluorescence in the cytoplasm (N/C Ratio) in the 488nm channel was calculated for a minimum of 400 cells per image. Both agonists and antagonists of the AR receptor induce nuclear translocation to varying degrees. […] The OT AR/SRC-1 assay was also run for 16 hours (see description for OT_AR_ARSRC1_0960).

Sequence of Androgen Receptor/SRC-1 Co-activator, AR (gene 367) (P10275 whole entry, looked up): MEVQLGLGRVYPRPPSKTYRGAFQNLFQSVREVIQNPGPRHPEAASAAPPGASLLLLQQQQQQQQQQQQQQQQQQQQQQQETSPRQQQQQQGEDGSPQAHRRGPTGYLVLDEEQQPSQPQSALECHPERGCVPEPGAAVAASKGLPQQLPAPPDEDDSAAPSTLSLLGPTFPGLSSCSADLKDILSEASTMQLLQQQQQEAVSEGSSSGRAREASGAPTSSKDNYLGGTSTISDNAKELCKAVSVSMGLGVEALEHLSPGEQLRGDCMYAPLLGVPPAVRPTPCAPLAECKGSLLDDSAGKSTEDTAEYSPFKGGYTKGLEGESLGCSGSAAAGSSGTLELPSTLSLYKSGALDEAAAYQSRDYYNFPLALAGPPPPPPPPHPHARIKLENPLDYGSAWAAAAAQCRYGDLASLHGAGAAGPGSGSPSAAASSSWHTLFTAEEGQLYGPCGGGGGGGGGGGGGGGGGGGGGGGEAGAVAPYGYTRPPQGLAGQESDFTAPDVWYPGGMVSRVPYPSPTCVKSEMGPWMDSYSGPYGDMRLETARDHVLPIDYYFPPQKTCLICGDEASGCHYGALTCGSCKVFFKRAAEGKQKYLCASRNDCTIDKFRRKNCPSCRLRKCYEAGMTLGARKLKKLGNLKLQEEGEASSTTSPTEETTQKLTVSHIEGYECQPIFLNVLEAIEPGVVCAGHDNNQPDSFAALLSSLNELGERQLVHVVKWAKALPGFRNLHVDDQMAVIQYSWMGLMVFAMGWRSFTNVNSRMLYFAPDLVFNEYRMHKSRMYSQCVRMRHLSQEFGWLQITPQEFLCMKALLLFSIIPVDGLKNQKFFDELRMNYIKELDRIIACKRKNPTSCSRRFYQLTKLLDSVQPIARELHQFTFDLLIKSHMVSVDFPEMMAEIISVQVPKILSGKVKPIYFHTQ

| Structure (SMILES) | outcome | AC50 |
| --- | --- | --- |
| CCC(C)N(C)C(=O)c1cc2ccccc2c(-c2ccccc2Cl)n1 (configuration not stated) | inactive |  |
| C#CC(O)C(CC)CCCC (configuration not stated) |  | 93.7 µM (active) |
| O=C1CCCCC1 | inactive |  |
| NCCOCCOCCN | inactive |  |
| O=Cc1ccccc1C=O |  | 66.1 µM (active) |
| Cc1c(C)c2c(c(C)c1O)CCC(C)(COc1ccc(CC3SC(=O)NC3=O)cc1)O2 (configuration not stated) | inactive |  |
| O=C1OC(c2ccc(O)cc2)(c2ccc(O)cc2)c2ccccc21 |  | 60.1 µM (active) |
| Cc1cc(SC2=C(O)C[C@@](CCc3ccc(N)cc3)(C(C)C)OC2=O)c(C(C)(C)C)cc1CO | inactive |  |
| CC1=C(C)S(=O)(=O)CCS1(=O)=O | inactive |  |
| O=C(Oc1ccccc1)c1cccc(C(=O)Oc2ccccc2)c1 | inactive |  |
| CC(C)OC(=O)C(C)(C)Oc1ccc(C(=O)c2ccc(Cl)cc2)cc1 | inactive |  |
| Cc1ccc(-c2cc(C(F)(F)F)nn2-c2ccc(S(N)(=O)=O)cc2)cc1 |  | 72.6 µM (active) |
| CSc1ccc(Oc2ccc(S(N)(=O)=O)cc2CN(C)C)cc1C |  | 77 µM (active) |
| Nc1nc(=S)c2[nH]cnc2[nH]1 | inactive |  |
| CCOCCOCCO | inactive |  |
| CCCCCCCCCC[N+](C)(C)[O-] | inactive |  |
| C=CCCCCCCCCCCCC | inactive |  |
